Screens (PubChem BioAssay)
Only some compounds are listed: those with a hit (about 1.5% of all), similar ones and a draw of the others.
TLR9-MyD88 inh – TLR9-MyD88 interaction inhibition; CHO BLA complementation TLR9-MyD88, CCF4 FRET ratio; inhibition, % at 4.98 µM; 0.21% of 340,000 active; AID 504734;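 active means inhibition above the mean over all tested compounds plus 3 SD, cut at about 21% in these data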;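 further: 0% = DMSO only wells and 100% = clavulanate BLA inhibitor control wells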
NOD2-RIPK2 inh – NOD2-RIPK2 protein interaction inhibition; O43353; CHO BLA complementation NOD2-RIPK2, CCF4 ratio; inhibition, % at 4.98 µM; 0.38% of 360,000 active; AID 624267; in the data active means inhibition above about 21%;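 further: 0% = vehicle only and 100% = reference blocker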
Target sequence (O43353 whole entry, looked up): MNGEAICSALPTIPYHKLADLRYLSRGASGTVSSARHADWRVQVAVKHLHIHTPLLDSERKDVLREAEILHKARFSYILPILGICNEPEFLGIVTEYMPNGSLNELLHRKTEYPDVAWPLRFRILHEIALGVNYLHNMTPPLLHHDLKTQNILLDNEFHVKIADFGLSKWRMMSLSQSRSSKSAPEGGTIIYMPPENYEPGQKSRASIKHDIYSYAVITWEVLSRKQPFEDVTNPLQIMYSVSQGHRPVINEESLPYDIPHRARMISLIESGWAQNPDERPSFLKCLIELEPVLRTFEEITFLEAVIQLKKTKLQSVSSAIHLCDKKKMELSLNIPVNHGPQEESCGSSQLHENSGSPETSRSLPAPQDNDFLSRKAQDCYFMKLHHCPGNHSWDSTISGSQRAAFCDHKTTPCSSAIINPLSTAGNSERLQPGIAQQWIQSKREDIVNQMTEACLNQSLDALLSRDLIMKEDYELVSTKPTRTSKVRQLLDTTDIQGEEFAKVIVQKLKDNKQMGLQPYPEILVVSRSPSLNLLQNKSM
NTR1 agonist – agonists of human neurotensin receptor NTR1; NTR1-U2OS beta-arrestin-GFP spot imaging, agonist mode; activation, % at 20 µM; 0.17% of 330,000 active;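 active means activation at or above 40% of the spot to cytoplasm intensity ratio, with at least 20 cells analyzed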;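 further: 0% = DMSO without peptide and 100% = 100 nM NTR1 peptide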
ABHD5 PLIN5 PPI – inhibitors of human ABHD5-perilipin-5 interaction. Q00G26+Q8WTS1. Split G. princeps luciferase complementation, luminescence, 4 h. inhibition, % at 4 µM. 0.78% of 360,000 active. AID 602281;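 active means inhibition above the mean inhibition across every tested compound plus 3 SD, cut at about 22% in these data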;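 further: 0% = DMSO only wells and the 100% control is not disclosed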
TLR4 MyD88 comp – blocks binding of human TLR4 to MyD88; inhibition, % at 8.4 µM; 0.18% of 200,000 active; HeLa CL3-4 TLR4/MyD88 BLA complementation, FRET ratio; in the data active means inhibition above about 25%;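 further: 0% = vehicle and 100% = reference inhibitor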
Beta2AR agonist – human beta-2 adrenergic receptor agonism by FAP. 0.43% of 340,000 active. response, % (concentration not given with the values). AID 504454. P07550. Am2.2-beta2AR cells, FAP receptor internalization, flow cytometry;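 active means response above a set limit, near 3 SD of response in nonfluorescent compounds, cut at about 42% in these data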
NTR1 ag confirm – confirmation of agonists of human NTR1; shares compounds with NTR1 agonist; NTR1-U2OS beta-arrestin-GFP translocation imaging; activation, % at 20 µM; 38% of 480 active;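 active means mean activation at 20 µM of at least 40%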;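 further: 0% = DMSO without peptide and 100% = 100 nM NTR1 peptide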
* = called active by the depositor; nt = not tested or not shown.

SMILES | TLR9-MyD88 inh | NOD2-RIPK2 inh | NTR1 agonist | ABHD5 PLIN5 PPI | TLR4 MyD88 comp | Beta2AR agonist | NTR1 ag confirm
CCc1nc2c(OCc3ccc(Cl)cc3)cccn2c1N(C)C(=O)c1ccc(C)cc1 | nt | -15 | nt | 5 | nt | nt | nt
Nc1ncnc2c1ncn2[C@@H]1O[C@H](C(=O)NCCCN2CCCC2=O)[C@@H](O)[C@H]1O | nt | -3 | nt | -1 | nt | nt | nt
CC1(C)CC(=O)C(=Cc2cn(-c3ccccc3)nc2-c2ccccc2)C(=O)C1 | 6 | 0 | 71* | 1 | nt | 7 | 65*
COC(=O)COc1ccc(NC(=O)Cn2nc(-c3ccccc3)c3ccccc3c2=O)cc1 | -5 | 2 | 61* | 4 | -10 | 10 | 15
O=C(N[C@H](CO)c1ccccc1)[C@H]1O[C@@H](n2ccc(=O)[nH]c2=O)[C@H](O)[C@@H]1O | nt | 1 | nt | -6 | nt | nt | nt
CNC(=O)c1cccc(NC(=O)c2cc(-c3ccccc3)nc3c2cnn3C(C)C)c1 | 8 | 2 | 55* | 1 | nt | 15 | 33
CC(=O)OCCCNc1cc(Sc2ccc(C)cc2)c2nonc2c1[N+](=O)[O-] | -9 | 1 | 67* | 2 | 2 | 9 | 86*
CC(=O)NC1(C)CCC2CC1C(C)=NC2(C)C (centres undefined) | nt | -3 | nt | 8 | nt | nt | nt
Cn1c(N)c(C(=O)COC(=O)c2cc(C3CC3)nc3ccccc23)c(=O)n(Cc2ccccc2)c1=O | 0 | 5 | 40* | -7 | -5 | 7 | 1
O=C(Nc1ccc2nc(-c3ccccc3)[nH]c2c1)c1ccco1 | -2 | -2 | 1 | 2 | -12 | -9 | nt
CC(=O)c1c(C)[nH]c(C(=O)OCC(=O)c2ccc(Br)cc2)c1C | 4 | -8 | nt | -7 | nt | nt | nt
Cn1c2ccccc2c(=O)c2c(=O)n(Cc3ccco3)c(-c3ccc(C(C)(C)C)cc3)nc21 | nt | nt | 40* | nt | nt | nt | 19
OC(c1ccc2c(c1)OCO2)c1ncc(-c2cccc(C(F)(F)F)c2)[nH]1 (centres undefined) | nt | 8 | nt | -1 | nt | nt | nt
Cc1ccc(S(=O)(=O)NC(=O)C2(C)CCN2C(=O)c2ccccc2)cc1 (centres undefined) | nt | 11 | nt | 10 | nt | nt | nt
CCOc1ccc(-c2[nH]ncc2-c2ccc(Cl)cc2)c(O)c1 | 14 | 16 | 55* | -6 | nt | -3 | 6
COc1ccc(CCNC(=O)c2cc3c(=O)n4cccc(C)c4nc3n(Cc3ccco3)c2=N)cc1OC | 11 | -1 | 42* | 16 | nt | 24 | 11
CCCCCc1cc(=O)oc2c(C(CCN3CCCC3)c3ccc(N(C)C)cc3)c(OC)cc(OC)c12 (centres undefined) | 2 | 8 | 53* | 9 | nt | 35 | 38
Cc1ccc(-c2nnn(CC(=O)Nc3ccc(S(=O)(=O)N4CCC(C)CC4)cc3)n2)cc1 | 1 | -11 | 6 | 7 | -2 | 0 | nt
Oc1cccc(-c2nc3c4c(ncn3n2)-c2ccccc2CC42CCCC2)c1 | 3 | -2 | 44* | -29 | 8 | 9 | 34
Cc1ccc(-n2ncc3c(N4CCN(c5ccccc5)CC4)ncnc32)c(C)c1 | -3 | 2 | 62* | 3 | 15 | 28 | 61*
CCCOc1ccc(C(=O)c2ccccc2C(=O)OC2CCOC2=O)cc1OCCC (centres undefined) | -5 | -13 | 44* | -4 | nt | -2 | 46*
N=c1c(C(=O)NCc2ccc(F)cc2)cc2c(=O)n3ccccc3nc2n1Cc1ccco1 | 4 | 3 | 41* | 20 | 13 | 4 | 22
CCOC(=O)CC1=C(C(=O)OCC)C(c2cccnc2)C(C#N)=C(N)O1 (centres undefined) | 2 | -5 | 1 | 3 | -1 | -3 | nt
CCC(=O)N1Cc2cc(C(=O)Nc3nccs3)nc(-c3cccc(-c4ccccc4OC)c3)c2[C@H]1CCO | nt | -3 | nt | 7 | nt | nt | nt
Cc1ccc(S(=O)(=O)Nc2ccc3c(c2)nc(CCN2CCCC2)n3C)cc1 | 2 | 3 | 3 | 19 | nt | 1 | nt
SMILES | TLR9-MyD88 inh | NOD2-RIPK2 inh | NTR1 agonist | ABHD5 PLIN5 PPI | TLR4 MyD88 comp | Beta2AR agonist | NTR1 ag confirm
O=C(/C=C/c1ccco1)NC1CCCC1 | 3 | -10 | 0 | 6 | 7 | -3 | nt
CCN1C(=O)/C(=C/N(C(C)=O)c2ccccc2)N(c2ccccc2)C1=S | -1 | 3 | 42* | 13 | 10 | -28 | 61*
COc1ccccc1CNC(=O)CN1C(=O)NC(C)(c2ccc(C)cc2)C1=O (centres undefined) | 3 | -9 | 47* | -3 | nt | 14 | -2
COc1ccc(CC(N)c2csc(NC(=O)C(c3ccccc3)c3ccccc3)n2)cc1 (centres undefined) | nt | 9 | nt | -8 | nt | nt | nt
CC1CCN(CCCNC(=O)c2ccc3c(=O)n(Cc4ccc(Cl)cc4)c(=S)[nH]c3c2)CC1 | 9 | 13 | 52* | 15 | 8 | 4 | 57*
Oc1ccc(/C=N/Nc2nc(N3CCCCCC3)nc(N3CCCCCC3)n2)c(O)c1 | -5 | 3 | 44* | -11 | -5 | 10 | 39
N=c1c(C(=O)NCc2ccco2)cc2c(=O)n3ccccc3nc2n1Cc1ccccc1 | -25 | 0 | 4 | 21 | 1 | 35 | nt
Cc1ccc(Sc2c([N+](=O)[O-])c(=O)n(C)c3ccccc23)cc1 | -13 | 1 | 67* | 14 | nt | 18 | 73*
COc1cc(OC)nc(Nc2nc(C(N)Cc3ccc(C(F)(F)F)cc3)cs2)n1 (centres undefined) | nt | 21 | nt | 4 | nt | nt | nt
C=C(C)COc1ccc(-c2nc(N)nc(C(F)(F)F)c2-c2ccc(OC)cc2)c(O)c1 | -13 | -11 | 41* | -1 | nt | -5 | 12
CC(C)n1c(=O)c2ccccc2n1S(C)(=O)=O | nt | -4 | nt | -2 | nt | nt | nt
O=S(c1ccccc1O)S(=O)c1ccccc1O (centres undefined) | -7 | 3 | nt | -11 | nt | -1 | nt
Cc1ccc(C)c(S(=O)(=O)N2CCCCC2CCNC(=O)C(=O)NC2CCCC2)c1 (centres undefined) | 4 | -3 | 1 | -8 | nt | -7 | nt
C=C(C)COc1ccc(-c2[nH]ncc2-c2ccc(Br)cc2)c(O)c1 | 0 | 9 | 41* | -22 | -13 | 2 | 9
O=C(Nc1cccc(C(F)(F)F)c1)c1cc[n+]([O-])cc1 | -1 | -7 | -1 | 4 | nt | 3 | nt
CC1(C(=O)NS(=O)(=O)c2ccc(F)cc2F)CCN1C(=O)Cc1cccc2ccccc12 (centres undefined) | nt | 5 | nt | 0 | nt | nt | nt
Cc1c(C(=O)NCc2ccc3c(c2)OCCO3)sc(=O)n1Cc1ccc(S(=O)(=O)N(C)C)cc1 | nt | 6 | nt | 2 | nt | nt | nt
O=[N+]([O-])c1ccc(C[n+]2cccc3c4ccccc4ccc32)cc1 | -2 | 1 | -1 | 1 | 9 | 8 | nt
COc1cc([N+](=O)[O-])ccc1NC(=O)Nc1nc2c(s1)CCCC2 | 5 | 7 | 43* | -3 | 4 | 2 | 18
CC(C)(C)Cc1c(-c2ccc(F)cc2)nc2ccc(Cl)cn12 | 8 | -2 | nt | -15 | nt | nt | nt
COCCNC(=O)c1cc2c(c(-c3cccc(-c4cc5ccccc5o4)c3)n1)[C@H](CCO)N(S(=O)C(C)(C)C)C2 (some centres undefined) | nt | 14 | nt | 11 | nt | nt | nt
